# According to PubChem BioAssay (NCI):
# Where “and” joins values, the source holds several entries; their conditions need not be identical. Equal values may be shown once. The panel holds about 83,000 compounds, 20% with a hit somewhere; the sample as a whole holds those more often.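 Step 1: grow cells in 96-well plates. Step 2: add test compound at a single concentration. Step 3: incubate 48 h. Step 4: record percent growth.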 A number with no mark means an inactive call. Calls of active or inactive are those of the source.
# Tested on: TK-10 renal
# Test: NCI-60 one-dose screen, 48 h (100 = growth as untreated, 0 = no growth, -100 = all killed)
# Conditions: 10 µM
# Procedure: Growth inhibition of the TK-10 human tumor cell line is measured as a screen for anti-cancer activity. Cells are grown in 96 well plates and exposed to the test compound for 48 hours. Compounds are tested at a single concentration, which is 10^-5 M for most compounds. The reported endpoint is percent growth (GI% or GIPRCNT), where numbers from 0 - 100% represent growth inhibition, and numbers from -100% - 0 represent cell death. For example, a value of 40 represents 60% growth inhibition. A value of 0 means no net growth occurred over the course of the experiment. A value of -40 indicates 40% of cells at the beginning of the experiment died by the end of the experiment. A value of -100 means all cells are dead at the end of the experiment.
# NCI-60 Human Tumor Cell Lines Screen was performed using the standard one-dose NCI protocol, which is described in more detail at https://dtp.cancer.gov/discovery_development/nci-60/default.htm.
# Compounds with GIPRCNT values below 10 were considered active. Activity score was based on GIPRCNT using the following formula: […]
# Score is 0 for GIPRCNT values of 100 or above, 50 for GIPRCNT values of 0, and 100 for GIPRCNT values of -100.
row,Structure (SMILES),growth
1,CC(=O)/C=C/c1ccc(OCc2ccc(Cl)cc2)cc1,77.6%
2,CC(=O)/C=C/c1ccc(N(C)Cc2ccc(C(C)(C)C)cc2)cc1,115%

# Same assay, conditions: 10 µM unless noted
row,Structure (SMILES),growth
1,O=C(CC1(O)C(=O)Nc2ccc(Br)cc21)c1ccc(Cl)cc1 (stereo not given),123%
2,C=C1C(=O)O[C@H]2[C@H]1CC/C(CNS(=O)(=O)c1ccc3ccccc3c1)=C\CC[C@@]1(C)O[C@@H]21,-78.5% (active)
3,CSc1nnc(-c2cc3c([nH]c4ccccc43)c(-c3cccc(O)c3)n2)n1-c1ccc(C)cc1,35.5%
4,CCCCCCCCCCCCC[C@H](O)C[C@H](O)[C@H](C)N,137% [1.25 µM]
5,CC1=C2[C@@H](CC1)[C@]1(C)O[C@@](C3CC3)(C[C@H]1OC(=O)CO)[C@H]2OC(=O)/C=C/c1ccccc1,106%
6,C=C1C(=O)O[C@H]2[C@H]1CC/C(COC(=O)NCc1ccc(Cn3c(=O)sn(CCCI)c3=O)cc1)=C\CC[C@@]1(C)O[C@@H]21,0.113% (active)
7,N#C/C(=C\c1ccc(Br)cc1)n1nnc2c(F)cccc21,2.41% (active)
8,Clc1ccc(CNc2ccc3nc(CCC4CCCCC4)[nH]c3c2)cc1,83.6%
9,ON=C1CCCCCCCC1,100%
10,CCCO/N=C/c1ccccn1,112% and 89.3%
11,Cc1ccc(S(=O)(=O)Nc2cc(Sc3ccccc3)c(O)c3ccccc23)cc1,111%
12,NS(=O)(=O)c1ccc(C(=O)N=Nc2c(O)[nH]c3c(F)cccc23)cc1,107%
13,O=C(/C=C/c1ccc([N+](=O)[O-])cc1)c1ccccc1,68.9%
14,Cc1ccc(-c2nc([P+](c3ccccc3)(c3ccccc3)c3ccccc3)c(Nc3ccccc3)o2)cc1,8.06% (active)
15,COc1ccc(-c2cc(-c3cccc(Cl)c3)c(C#N)c(=O)[nH]2)c(OC)c1,103%
16,COc1ccc(Cl)cc1Nc1nc(C(F)(F)F)ccc1C(=O)N/N=C/c1ccc(N(C)C)cc1,95.9%
17,COc1ccc(/C=N\Nc2nc(SCC(C)C)nc(-c3ccc(OC)cc3)c2C#N)cc1,-54.7% (active)
18,CN(C)CCCn1c2c(c3ccc(N4CCNCC4)cc3c1=O)C(=O)c1ccccc1-2,-0.224% (active)

row,Structure (SMILES),growth
1,Cc1ccc(-c2nc3nc(-c4ccc(Cl)cc4)nc(N4CCCNCC4)c3o2)cc1,29.7%
2,Cc1nn(-c2nc(-c3cc4ccccc4oc3=O)cs2)c(C)c1N=Nc1ccccc1,112%
3,O=C(Cc1ccc(F)cc1)c1ccccc1,104%
4,CCOC(=O)c1c(-c2ccc(C)cc2)c(C#N)c(=O)n(-c2cccc(C(F)(F)F)c2)c1N,112%
5,CN(C)CCN1C(=O)c2c(c3c4ccccc4n4c3c3c2c2ccccc2n3C2CC(O)C(O)C4(C)O2)C1=O (stereo not given),24.6%
6,Cc1ccc(-c2nc(C#N)c(S(=O)(=O)N(C)C)o2)cc1,103%
7,CC(=O)N1N=C(c2ccc(Nc3nc(Nc4ccc(F)cc4)nc(Nc4ccc(Cl)cc4)n3)cc2)CC1c1ccc(N(C)C)cc1 (stereo not given),50.5%
8,C/C=C(\C)C(=O)N[C@H]1CC[C@]2(C)C3CC[C@@]4(C)C(CC[C@@H]4C(C)N(C)C)C3CCC2[C@H]1OC(C)=O (stereo not given in full),-48.3% (active)
9,C=CCN1C=CC(=O)[C@H](O[Si](C)(C)C(C)(C)C)[C@@H]1/C=C/c1ccccc1,-64.6% [100 µM] (active)
10,CC(=O)c1c(C)nc(SCC(=O)Nc2ccc(Cl)cc2)n1-c1ccc(Cl)cc1,99.5%
11,C#CCOCC1CN(C)C(=O)O1 (stereo not given),110%
12,CC(C)(C)c1cc(NC(=O)Nc2ccc(-c3cn4c(n3)sc3cc(OCCN5CCOCC5)ccc34)cc2)no1,24.2% and 45%
13,CCN1CCN(C(=O)[C@]23CC[C@@H](C)[C@H](C)[C@@H]2C2=CC[C@@H]4[C@@]5(C)CCC(=O)C(C)(C)[C@@H]5CC[C@@]4(C)[C@]2(C)CC3)CC1,18.7%
14,COC(=O)c1[nH]nc(OC)c1C1(C(C#N)c2nc3ccccc3s2)CCCc2ccccc21 (stereo not given),139%
15,NC(=O)c1c(NC(=O)/C=C/c2cccs2)sc2c1CCC(=O)C2,43.9%
16,C=C(C)[C@@H]1CC[C@]2(C(=O)O)CC[C@]3(C)[C@H](CC[C@@H]4[C@@]5(C)CCC(N)C(C)(C)[C@@H]5CC[C@]43C)[C@@H]12 (stereo not given in full),47.8%
17,CCOc1ccccc1NC(=O)c1cc2ccccc2cc1O,50.6%
18,COc1cc(-c2[nH]ncc2Nc2ccc(Cl)cc2)cc(OC)c1OC,67.8%

# Same assay, conditions: 100 µM
row,Structure (SMILES),growth
1,CC(=O)/C=C/c1ccc(OCc2ccc(Cl)cc2)cc1,27.9%
2,CC(=O)/C=C/c1ccc(N(C)Cc2ccc(C(C)(C)C)cc2)cc1,-13.7% (active)
